Results: ChEMBL document CHEMBL3988442, “University of Dundee, Small-Polar-MMV Screening Library” (2021)
For part of these data: Results with a measured potency or affinity are listed apart.

How the values were obtained:
Design in all cases: scale not given: direction of the effect not stated beside the values
[1] = molecular target: Protein translocase subunit SecA (Escherichia coli (strain K12)) (UniProt P10408); experiment: Assay to Identify E. coli SecA ATPase Inhibitors; type: functional; conditions: 30 µM
[2] = molecular target: T1, Ubiquitin-activating enzyme e1, putative (Leishmania donovani (strain BPK282A1)) (UniProt E9BSI1); experiment: Leishmania donovani Ubiquitin Activating Enzyme (LdE1); type: functional; conditions: 30 µM
T1 sequence (whole entry): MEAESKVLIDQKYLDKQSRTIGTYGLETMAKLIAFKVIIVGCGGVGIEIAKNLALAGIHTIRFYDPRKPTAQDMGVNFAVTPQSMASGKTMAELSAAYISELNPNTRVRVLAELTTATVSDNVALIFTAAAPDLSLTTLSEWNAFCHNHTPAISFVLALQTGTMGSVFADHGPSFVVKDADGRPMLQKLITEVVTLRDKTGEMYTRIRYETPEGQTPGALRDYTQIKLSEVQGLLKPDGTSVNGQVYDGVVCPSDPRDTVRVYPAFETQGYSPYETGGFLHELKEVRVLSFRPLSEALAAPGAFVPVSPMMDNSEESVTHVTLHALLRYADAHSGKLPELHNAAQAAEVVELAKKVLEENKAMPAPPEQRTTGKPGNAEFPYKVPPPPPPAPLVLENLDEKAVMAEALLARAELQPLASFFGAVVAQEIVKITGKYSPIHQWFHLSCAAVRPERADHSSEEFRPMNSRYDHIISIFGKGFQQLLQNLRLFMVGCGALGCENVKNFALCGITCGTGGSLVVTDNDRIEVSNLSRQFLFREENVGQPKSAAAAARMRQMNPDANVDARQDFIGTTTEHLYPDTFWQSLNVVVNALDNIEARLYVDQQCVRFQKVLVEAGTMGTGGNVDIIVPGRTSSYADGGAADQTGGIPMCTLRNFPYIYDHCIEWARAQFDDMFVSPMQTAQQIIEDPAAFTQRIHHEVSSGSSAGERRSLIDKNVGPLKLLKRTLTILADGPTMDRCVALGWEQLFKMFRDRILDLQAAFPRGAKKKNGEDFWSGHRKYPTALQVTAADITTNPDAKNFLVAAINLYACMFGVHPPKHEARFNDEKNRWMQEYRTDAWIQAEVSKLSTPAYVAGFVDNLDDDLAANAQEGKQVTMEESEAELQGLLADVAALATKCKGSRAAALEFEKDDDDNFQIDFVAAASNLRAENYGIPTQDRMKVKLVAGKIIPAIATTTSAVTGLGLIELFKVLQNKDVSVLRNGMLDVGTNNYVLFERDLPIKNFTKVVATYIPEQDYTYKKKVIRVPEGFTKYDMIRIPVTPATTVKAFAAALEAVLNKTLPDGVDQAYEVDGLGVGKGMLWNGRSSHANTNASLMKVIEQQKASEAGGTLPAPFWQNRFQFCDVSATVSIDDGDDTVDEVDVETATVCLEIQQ

[3] = molecular target: AMP-activated protein kinase, AMPK (Homo sapiens) (UniProt P54646+O43741+P54619+Q9UGJ0+Q9Y478+Q13131+Q9UGI9); experiment: AMP-dependent Kinase enzyme assay. An in vitro enzyme assay that detects ADP turnover that is directly proportional to AMPK activity. This uses naive AMPK that is activated during the assay with MK-8722; type: functional; conditions: 30 µM
[4] = molecular target: Sialic acid-binding Ig-like lectin 9 (Homo sapiens) (UniProt Q9Y336); experiment: Hs-Siglec9 ALPHAscreen SOP 20170721; conditions: 10 µM
Trypanosoma cruzi = experiment: Trypanosoma cruzi phosphomannomutase and mannose-1-phosphate guanylyltransferase assay; type: functional; conditions: 10 µM
[5] = molecular target: T2, Arginase-2, mitochondrial (Homo sapiens) (UniProt P78540); experiment: in vitro enzyme assay to detect the production of urea directly proportional to the activity of Arginase II; type: functional; conditions: 33.3 µM; further: in the data most compounds retested in dose-response had high values
T2 sequence (whole entry): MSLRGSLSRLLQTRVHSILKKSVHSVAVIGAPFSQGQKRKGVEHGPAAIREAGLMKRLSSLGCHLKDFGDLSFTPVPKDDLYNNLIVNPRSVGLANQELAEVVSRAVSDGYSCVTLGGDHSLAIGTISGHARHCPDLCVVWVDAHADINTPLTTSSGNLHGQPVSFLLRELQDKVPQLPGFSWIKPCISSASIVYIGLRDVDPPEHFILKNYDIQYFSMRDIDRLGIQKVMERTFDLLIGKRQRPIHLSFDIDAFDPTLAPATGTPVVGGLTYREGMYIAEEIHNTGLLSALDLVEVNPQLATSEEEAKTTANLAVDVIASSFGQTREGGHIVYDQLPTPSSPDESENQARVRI

[6] = molecular target: T3, Proteasome subunit beta (Trypanosoma cruzi) (UniProt O96673); experiment: Trypanosoma cruzi proteasome chymotrypsin-like activity (TcProtChymo) assay.; further: in the data most compounds retested in dose-response had high values; type: functional; conditions: 9.37 µM
T3 sequence (whole entry): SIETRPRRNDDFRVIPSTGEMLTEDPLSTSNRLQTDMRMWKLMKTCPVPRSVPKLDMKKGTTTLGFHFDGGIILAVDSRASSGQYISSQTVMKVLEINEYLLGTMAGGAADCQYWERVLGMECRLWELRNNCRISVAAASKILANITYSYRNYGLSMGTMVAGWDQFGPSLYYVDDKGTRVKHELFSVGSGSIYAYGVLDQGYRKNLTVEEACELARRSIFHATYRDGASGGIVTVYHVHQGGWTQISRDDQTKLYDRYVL

Homo sapiens = species on record: Homo sapiens; experiment: To identify inhibition of the IFN signalling (Jak-Stat) pathway via expression of an eGFP reporter gene under the control of an IFN-stimulated response element (ISRE) containing MxA promoter.; type: functional; conditions: 30 µM
[7] = molecular target: T4, Tyrosyl-tRNA synthetase, putative (Trypanosoma cruzi (strain CL Brener)) (UniProt Q4DSP6); experiment: Trypanosoma cruzi tyrosyl tRNA synthetase (TcYRS) _High Tyrosine SOP; type: functional; conditions: 30 µM; further: in the data most compounds retested in dose-response had high values
T4 sequence (whole entry): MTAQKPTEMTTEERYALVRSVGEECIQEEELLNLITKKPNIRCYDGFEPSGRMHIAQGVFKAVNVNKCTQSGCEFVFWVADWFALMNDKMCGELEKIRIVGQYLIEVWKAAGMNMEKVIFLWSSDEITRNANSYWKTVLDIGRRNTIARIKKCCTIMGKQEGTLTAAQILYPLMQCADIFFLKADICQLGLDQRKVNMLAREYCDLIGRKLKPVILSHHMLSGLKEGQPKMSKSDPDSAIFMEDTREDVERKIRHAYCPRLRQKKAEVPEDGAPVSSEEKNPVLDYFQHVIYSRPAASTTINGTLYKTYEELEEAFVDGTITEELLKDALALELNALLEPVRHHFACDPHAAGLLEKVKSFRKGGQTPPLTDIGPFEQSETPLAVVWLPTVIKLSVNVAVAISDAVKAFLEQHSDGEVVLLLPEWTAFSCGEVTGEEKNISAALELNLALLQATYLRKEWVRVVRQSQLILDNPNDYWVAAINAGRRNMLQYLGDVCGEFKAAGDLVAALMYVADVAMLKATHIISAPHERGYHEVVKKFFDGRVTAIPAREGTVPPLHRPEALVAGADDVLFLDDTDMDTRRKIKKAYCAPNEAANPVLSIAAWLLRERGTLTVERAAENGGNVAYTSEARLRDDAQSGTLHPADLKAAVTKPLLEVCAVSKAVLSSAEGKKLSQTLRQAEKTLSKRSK

[8] = molecular target: T4, Tyrosyl-tRNA synthetase, putative (Trypanosoma cruzi (strain CL Brener)); experiment: Trypanosoma cruzi tyrosyl tRNA synthetase (TcYRS) SOP; type: functional; conditions: 30 µM
[9] = molecular target: Chromo domain-containing protein 1 (Saccharomyces cerevisiae (strain ATCC 204508 / S288c) (Baker's yeast)) (UniProt P32657); experiment: ScCHD-1 Enzyme Inhibition Assay; type: functional; conditions: 30 µM; further: in the data most compounds retested in dose-response had high values
Chain of Chromo domain-containing protein 1 (Saccharomyces cerevisiae (strain ATCC 204508 / S288c) (Baker's yeast)) (P32657 whole entry, the tested form may be a part): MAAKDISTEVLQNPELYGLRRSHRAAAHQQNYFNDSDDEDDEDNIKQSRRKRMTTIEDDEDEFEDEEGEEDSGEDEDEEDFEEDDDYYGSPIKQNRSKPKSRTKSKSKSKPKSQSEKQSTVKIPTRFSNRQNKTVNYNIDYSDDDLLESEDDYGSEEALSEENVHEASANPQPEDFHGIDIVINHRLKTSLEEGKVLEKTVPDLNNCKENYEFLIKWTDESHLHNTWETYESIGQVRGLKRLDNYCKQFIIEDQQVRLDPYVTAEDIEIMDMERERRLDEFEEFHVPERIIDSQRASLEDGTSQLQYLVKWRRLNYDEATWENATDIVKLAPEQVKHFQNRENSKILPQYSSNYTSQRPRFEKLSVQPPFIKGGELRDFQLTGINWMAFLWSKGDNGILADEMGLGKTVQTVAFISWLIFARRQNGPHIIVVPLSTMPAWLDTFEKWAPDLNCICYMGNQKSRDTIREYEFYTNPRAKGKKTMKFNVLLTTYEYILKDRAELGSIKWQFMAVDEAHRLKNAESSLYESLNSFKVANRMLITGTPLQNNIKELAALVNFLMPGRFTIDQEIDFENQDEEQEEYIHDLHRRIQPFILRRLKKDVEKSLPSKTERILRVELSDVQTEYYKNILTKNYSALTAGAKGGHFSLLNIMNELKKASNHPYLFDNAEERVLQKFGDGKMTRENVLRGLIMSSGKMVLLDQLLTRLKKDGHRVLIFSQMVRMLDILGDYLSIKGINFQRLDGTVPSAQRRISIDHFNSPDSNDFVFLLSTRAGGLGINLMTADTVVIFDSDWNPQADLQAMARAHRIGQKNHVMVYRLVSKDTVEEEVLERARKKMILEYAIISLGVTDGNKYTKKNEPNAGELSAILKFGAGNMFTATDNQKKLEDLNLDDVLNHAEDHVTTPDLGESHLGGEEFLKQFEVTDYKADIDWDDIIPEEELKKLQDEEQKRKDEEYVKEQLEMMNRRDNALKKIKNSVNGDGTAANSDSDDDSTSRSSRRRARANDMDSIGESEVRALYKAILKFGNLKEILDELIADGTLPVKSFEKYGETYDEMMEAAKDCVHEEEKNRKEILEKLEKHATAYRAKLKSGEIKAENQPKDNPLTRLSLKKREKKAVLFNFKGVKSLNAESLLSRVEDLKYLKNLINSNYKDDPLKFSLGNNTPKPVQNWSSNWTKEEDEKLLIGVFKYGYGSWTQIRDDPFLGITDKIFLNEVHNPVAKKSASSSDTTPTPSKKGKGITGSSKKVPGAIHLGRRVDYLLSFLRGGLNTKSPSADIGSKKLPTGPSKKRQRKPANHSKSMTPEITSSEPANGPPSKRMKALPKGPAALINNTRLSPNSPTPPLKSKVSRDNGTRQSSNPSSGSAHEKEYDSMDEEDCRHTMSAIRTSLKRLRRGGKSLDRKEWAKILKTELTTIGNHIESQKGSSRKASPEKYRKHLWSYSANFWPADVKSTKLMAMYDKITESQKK

Chain of Sialic acid-binding Ig-like lectin 9 (Homo sapiens) (Q9Y336 whole entry): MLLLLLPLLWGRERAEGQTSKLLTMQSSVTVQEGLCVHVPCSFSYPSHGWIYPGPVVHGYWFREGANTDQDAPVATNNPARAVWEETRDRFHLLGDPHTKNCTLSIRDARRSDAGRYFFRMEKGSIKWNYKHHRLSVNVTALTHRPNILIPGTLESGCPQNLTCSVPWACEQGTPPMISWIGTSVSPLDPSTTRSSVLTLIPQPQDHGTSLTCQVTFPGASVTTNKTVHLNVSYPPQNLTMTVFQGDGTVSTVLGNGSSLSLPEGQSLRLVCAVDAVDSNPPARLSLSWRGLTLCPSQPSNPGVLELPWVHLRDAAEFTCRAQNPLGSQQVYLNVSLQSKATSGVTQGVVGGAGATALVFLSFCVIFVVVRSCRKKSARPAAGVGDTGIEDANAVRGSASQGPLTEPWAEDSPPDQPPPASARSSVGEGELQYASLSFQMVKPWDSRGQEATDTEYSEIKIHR
Chain of Protein translocase subunit SecA (Escherichia coli (strain K12)) (P10408 whole entry): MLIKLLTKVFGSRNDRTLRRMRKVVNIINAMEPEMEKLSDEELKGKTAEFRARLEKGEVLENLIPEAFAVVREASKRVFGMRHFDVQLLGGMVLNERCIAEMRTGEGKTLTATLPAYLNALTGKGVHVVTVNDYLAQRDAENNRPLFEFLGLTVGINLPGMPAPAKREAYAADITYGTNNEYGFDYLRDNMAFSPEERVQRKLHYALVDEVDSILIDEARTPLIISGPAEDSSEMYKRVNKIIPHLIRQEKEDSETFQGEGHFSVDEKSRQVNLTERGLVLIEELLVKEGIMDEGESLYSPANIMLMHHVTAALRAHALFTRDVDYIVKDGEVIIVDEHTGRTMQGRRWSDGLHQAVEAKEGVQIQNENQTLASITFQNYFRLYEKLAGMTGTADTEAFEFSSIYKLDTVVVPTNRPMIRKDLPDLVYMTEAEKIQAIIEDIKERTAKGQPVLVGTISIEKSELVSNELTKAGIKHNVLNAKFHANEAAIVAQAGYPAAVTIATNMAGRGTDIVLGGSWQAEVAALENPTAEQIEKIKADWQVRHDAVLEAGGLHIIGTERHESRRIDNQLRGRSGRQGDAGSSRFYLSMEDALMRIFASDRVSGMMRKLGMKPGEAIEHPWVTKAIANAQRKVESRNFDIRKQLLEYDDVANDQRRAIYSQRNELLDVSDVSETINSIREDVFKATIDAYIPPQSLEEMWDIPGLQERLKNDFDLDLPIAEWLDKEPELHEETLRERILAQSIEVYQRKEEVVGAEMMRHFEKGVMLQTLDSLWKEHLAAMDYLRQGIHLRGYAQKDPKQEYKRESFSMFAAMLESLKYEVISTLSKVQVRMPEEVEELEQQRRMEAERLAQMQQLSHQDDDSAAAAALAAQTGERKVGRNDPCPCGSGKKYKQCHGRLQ

| SMILES | Percent Effect [1] [%] | Percent Effect [2] [%] | Percent Effect [3] [%] | Percent Effect [4] [%] | Percent Effect (Trypanosoma cruzi) [%] | Percent Effect [5] [%] | Percent Effect [6] [%] | Percent Effect (Homo sapiens) [%] | Percent Effect [7] [%] | Percent Effect [8] [%] | Percent Effect [9] [%] |
| --- | --- | --- | --- | --- | --- | --- | --- | --- | --- | --- | --- |
| O=C(c1cc(F)ccc1F)C1CCN(C(=O)c2ccc(=O)[nH]n2)CC1 | -2.7 | 13 | 0.316 | 0.809 | -3.43 | 2.32 | 7.52 | 15.8 | 3.81 | 18.8 | -6.34 |
| CS(=O)(=O)NC1CCCN(C(=O)NCc2cc[nH]n2)C1 (stereo unspecified) | -5.06 | -31.2 | -5.48 | -13.5 | 5 | -6.11 | 17.1 | -0.514 | 8.57 | 21.2 | -16.2 |
| Cc1nn(C)c(N(C)C)c1CNCC(O)COc1ccccc1 (stereo unspecified) | -3.8 | 5.48 | -12.3 | 0.598 | 4.11 | 2.27 | 17.4 | -13.8 | 5.38 | 17.5 | -1.71 |
| Cc1nn(CC(=O)N2CCN(c3ccccc3F)CC2)c(C)c1Cl | 0.317 | 15.6 | 4.64 | 2.9 | 1.87 | -24.8 | 25.5 | 9.79 | 4.3 | 23.5 | 1.69 |
| O=C(CCN1C(=O)CCC1=O)Nc1cnn(-c2ccccc2Cl)c1 | -6.27 | 10.8 | 6.39 | 1.29 | -7.52 | -0.185 | 5.92 | 20.3 | 4.95 | 6.1 | 4.56 |
| COc1ccc(OCc2sc(C3(O)CCCNCC3)nc2C)cc1 (stereo unspecified) | -4.47 | 9.46 | 3.29 | 4.34 | -1.58 | 3.48 | 4.52 | 2.06 | 3.23 | 6.49 | -17.3 |
| Cc1nccn1CC1CCCN1S(=O)(=O)Cc1ccccc1F (stereo unspecified) | -5.1 | 22.8 | 1.28 | -4.39 | -1.79 | 1.14 | 2.05 | 13.2 | 4.43 | 21.5 | -7.01 |
| c1cc(CN2CCCC(c3noc(C4CC4)n3)C2)no1 (stereo unspecified) | 0.187 | -5.41 | -9.37 | 9.04 | 4.25 | -6.41 | 4.32 | 20.7 | 3.45 | 6.17 | -4.15 |
| Cc1nccc([C@H]2C[C@@H]3CCN(S(=O)(=O)N(C)C)C[C@H]3O2)n1 | -2.42 | 8.11 | -3.13 | 27.4 | 5.18 | 17.6 | 3.35 | -26.1 | 4.3 | 16.1 | -6.72 |
| CCN1CC(C(=O)NC(C)(C)CC(C)(C)C)CC1=O (stereo unspecified) | -3.13 | 10.8 | -0.778 | 22.8 | 4.4 | 21.1 | 5.06 | -0.424 | 5.38 | 8.64 | -10.2 |
| Cn1cc(C(=O)N2CC[C@@H]3[C@@H]2CCN3Cc2cccc(F)c2)cn1 | -5 | 8.11 | 1.6 | -0.0749 | 0.88 | 4.14 | 9.96 | -2.6 | 0 | 10.3 | 1.12 |
| OC1(Cn2ccc3ccncc32)CCN(Cc2ccccn2)CC1 | 0.875 | 6.76 | 1.5 | 0.0823 | -10.7 | 2.55 | 8.42 | 17.6 | -1.07 | 9.09 | -2.25 |
| CCOc1ccc(S(=O)(=O)NC(=O)CCC2CCCO2)cc1 (stereo unspecified) | -3.8 | 13.5 | -7.18 | -5.67 | 0.283 | -5.21 | 17.5 | 1.86 | 10.3 | 18.5 | -9.06 |
| CCc1nc(CN2CCN(C(=O)CCc3ccccc3)CC2)cs1 | -6.36 | 19 | -2.93 | 5.39 | -1.95 | 2.8 | 16.5 | 3.67 | -1.04 | 17.7 | -23.8 |
| Cc1noc(C)c1-c1cnc(CC2CCN(C(=O)c3cc[nH]n3)C2)cn1 (stereo unspecified) | -0.461 | 9.46 | 11.7 | -4.31 | -2.37 | -2.09 | 7.02 | 3.9 | 8.6 | 14.3 | -9.57 |
| CN1C[C@H]2CCN(C(=O)NC3CCCC3)CC[C@H]2S1(=O)=O | 1.67 | -4 | 10.5 | -0.732 | -5.7 | 29.4 | 4.62 | -1.7 | 1.06 | -2.56 | -5.65 |
| CCCNCc1cn(C)nc1-c1cccnc1 | -2.45 | -2.7 | 1.1 | -2.38 | -6.55 | 1.74 | 11.8 | -8 | 0 | 1.24 | 1.57 |
| Cn1nnc2c1CCN(Cc1nccs1)C2COCc1ccccc1 (stereo unspecified) | -2.95 | 2.67 | -19.8 | 5.81 | 1.77 | 5.83 | -8.9 | -0.293 | 7.45 | 8.97 | -0.607 |
| Cc1nc(C)n(CC2CCCN(Cc3ccc(C(N)=O)cc3)C2)n1 (stereo unspecified) | -2.97 | 5.2 | 2.61 | -0.0393 | -0.294 | -3.58 | 5.58 | 5.79 | 4.76 | 11.8 | -14.8 |
| Cc1noc([C@@H]2CCCN2C(=O)C2CCN(C(=O)C3CCC3)CC2)n1 | -2.73 | 5.48 | 27.2 | -1.91 | -6.27 | 0.909 | 11.7 | 27.9 | 0 | 5 | 98.2 |
| CN(Cc1cnn(C)c1)C(=O)Cn1c(CS(C)(=O)=O)nc2ccccc21 | -1.5 | 10.5 | 3.77 | -0.257 | -3.6 | -8.28 | 11.2 | 9.18 | 5.32 | 10.4 | -3.69 |
